Laboratory results taken from PubChem BioAssay AID1159580 (chemical genetic matrix, 2015).
The campaign covered roughly 5,500 compounds. About 2,000 (36%) were called active. Another 18% or so got no clear call; they are omitted. Cut-off read from the data, not from the text of the source: active = normalized growth mostly below about 0.91 (no sharp cut-off); inconclusive = no clear call, values can overlap the other calls; inactive = mostly above about 0.92. Some of the results follow.

Experiment: chemical genetic growth profiling, strain panel (AID 1159580);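 note: tested at 20 µM; growth read once vehicle control cultures reached saturation at 30 °C; 1 = growth at the plate median or of vehicle wells; lower values mean less growth of the strain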
Conditions: growth OD

Measured: normalized growth

CCCCCc1ccc(S(=O)(=O)Nc2cccnc2Oc2ccc(Cl)cc2)cc1
inactive: S. cerevisiae deletion strains, locus YAL013W, strain DEP1, active compounds read low 0.988 | S. cerevisiae deletion strains, locus YBR229C, strain ROT2, active compounds read low 1 | S. cerevisiae deletion strains, locus YDL101C, strain DUN1, active compounds read low 0.992 | S. cerevisiae deletion strains, locus YDL134C, strain PPH21, active compounds read low 0.994 | S. cerevisiae deletion strains, locus YDR150W, strain NUM1, active compounds read low 1 | S. cerevisiae deletion strains, locus YEL061C, strain CIN8, active compounds read low 1 | S. cerevisiae deletion strains, locus YGR078C, strain PAC10, active compounds read low 1 | S. cerevisiae deletion strains, locus YHR030C, strain SLT2, active compounds read low 0.965 | S. cerevisiae deletion strains, locus YHR087W, strain rtc3, active compounds read low 0.987 | S. cerevisiae deletion strains, locus YJL187C, strain SWE1, active compounds read low 0.998 | S. cerevisiae deletion strains, locus YJR043C, strain POL32, active compounds read low 0.988 | S. cerevisiae deletion strains, locus YJR075W, strain HOC1, active compounds read low 0.964 | S. cerevisiae deletion strains, locus YLR039C, strain RIC1, active compounds read low 0.951 | S. cerevisiae deletion strains, locus YLR058C, strain SHM2 (second series), active compounds read low 0.994 | S. cerevisiae deletion strains, locus YLR085C, strain ARP6, active compounds read low 1 | S. cerevisiae deletion strains, locus YLR262C, strain YPT6, active compounds read low 0.951 | S. cerevisiae deletion strains, locus YML094W, strain GIM5, active compounds read low 0.998 | S. cerevisiae deletion strains, locus YMR219W, strain ESC1, active compounds read low 0.996 | S. cerevisiae deletion strains, locus YMR263W, strain SAP30, active compounds read low 0.997 | S. cerevisiae deletion strains, locus YMR307W, strain GAS1, active compounds read low 0.992 | S. cerevisiae deletion strains, locus YNL128W, strain TEP1, active compounds read low 1.01 | S. cerevisiae deletion strains, locus YNL153C, strain GIM3, active compounds read low 1 | S. cerevisiae deletion strains, locus YNL298W, strain CLA4 (second series), active compounds read low 1.01 | S. cerevisiae deletion strains, locus YNL322C, strain KRE1, active compounds read low 0.995 | S. cerevisiae deletion strains, locus YNR030W, strain Alg12, active compounds read low 0.984 | S. cerevisiae deletion strains, locus YOL006C, strain TOP1, active compounds read low 0.986 | S. cerevisiae deletion strains, locus YPL055C, strain LGE1, active compounds read low 0.989 | S. cerevisiae deletion strains, locus YPL241C, strain CIN2, active compounds read low 1.08 | S. cerevisiae deletion strains, locus YPR135W, strain CTF4, active compounds read low 1.02 | S. cerevisiae strains, strain wild type, active compounds read low 1
